Screening data deposited in PubChem by National Center for Advancing Translational Sciences (NCATS).
TSHR agonist – TSH receptor (human) agonism; P16473; HEK293-CNG-TSHR cells (CNG channel as cAMP sensor), membrane potential dye, cAMP; Potency, µM (doses to about 57.1 µM), inactives show at the highest dose activation, actives largely listed as activators; 73,000 tested, 0.48% active; AID 926; active = well fitted activation curve with a large enough effect in the main read-out, with a control signal flat, not every such curve was filed as active; inconclusive = small, poorly fitted or top-dose-only effect, or a change in a side signal; inactive = no such curve, though single readings can be large or run the other way; % of control where 0% means no effect;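 also: the control signal comes from parental cells without the receptor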
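HEK 293 cells stably expressing TSHR and a modified CNG channel, with CNG-only parental cells as counterscreen, were preloaded 60 min at room temperature with membrane potential dye containing 100 uM RO 20-1724. Compound exposure was 30 min, and depolarization was read as fluorescence at 590 nm.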
HEK293 cAMP ctrl – parental HEK293 cAMP activation (counter-screen). parental HEK293 CNG cAMP sensor, membrane potential fluorescence. Potency, µM (top dose mostly 57.1 µM), without a hit: top-dose activation, most hits filed as activators. 73,000 tested, 2.5% active. AID 938; also: % of control where 0% means no effect; nearly all actives have a fitted effect of over 55% in size
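Counterscreen for endogenous-receptor signalling: CNG-channel HEK 293 cells report cAMP rise by membrane depolarization. After 60 min dye equilibration with 100 uM RO 20-1724, compounds incubated 30 min before bottom-read fluorescence at 590 nm.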
Tau fil binding – tau filament binding; P10636; recombinant tau filaments, thioflavin S fluorescence, 15 h; filaments grown with octadecylsulfate alongside compound; Potency, µM (titrated, usually from 57.1 µM), for inactives: at the highest dose activity change, negative = inhibition; 71,000 tested, 2% active; AID 596;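 also: % is scaled to controls: 0 for no effect and ±100 for the full control effect; actives lower thioflavin S fluorescence by blocking filaments or displacing dye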
Target sequence (P10636 whole entry, looked up): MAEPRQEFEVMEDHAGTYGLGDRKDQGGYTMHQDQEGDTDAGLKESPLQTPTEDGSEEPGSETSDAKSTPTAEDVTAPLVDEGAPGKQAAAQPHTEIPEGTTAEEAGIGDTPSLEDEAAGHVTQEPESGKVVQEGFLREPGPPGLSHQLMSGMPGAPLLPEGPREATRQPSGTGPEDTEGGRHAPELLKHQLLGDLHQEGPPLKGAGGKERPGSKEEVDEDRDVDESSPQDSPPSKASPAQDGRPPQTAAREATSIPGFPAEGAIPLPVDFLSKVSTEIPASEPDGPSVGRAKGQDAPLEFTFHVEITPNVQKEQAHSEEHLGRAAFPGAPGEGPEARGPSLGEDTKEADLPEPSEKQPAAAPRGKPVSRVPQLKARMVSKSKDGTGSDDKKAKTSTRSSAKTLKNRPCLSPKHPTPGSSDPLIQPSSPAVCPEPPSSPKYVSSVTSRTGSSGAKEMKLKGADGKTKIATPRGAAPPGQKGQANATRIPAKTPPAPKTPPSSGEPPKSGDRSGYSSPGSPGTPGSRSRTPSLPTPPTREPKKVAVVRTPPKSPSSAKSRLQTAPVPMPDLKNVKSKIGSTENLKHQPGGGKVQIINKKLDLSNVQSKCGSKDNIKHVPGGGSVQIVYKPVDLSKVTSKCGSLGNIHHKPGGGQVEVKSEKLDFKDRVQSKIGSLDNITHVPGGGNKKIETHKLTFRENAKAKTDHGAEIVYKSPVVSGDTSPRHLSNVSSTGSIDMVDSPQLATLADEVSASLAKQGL
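Quantitative HTS: thioflavine S signal from ODS-induced tau filaments, excited at 450 nm, emission 510 nm. Conditions: 1 uM tau, 30 uM ODS, 15 h at 37 C, pH 7.4.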
ERK AVP block – blocks ERK signaling stimulated by vasopressin. HEK293-V1b, vasopressin-stimulated pERK AlphaScreen. Potency, µM (doses to about 57.5 µM), inactives show top-dose activity, negative = inhibition, hits mostly inhibitors. 72,000 tested, 0.99% active; also: % is scaled to controls: 0 for no effect and ±100 for the full control effect; nearly all actives have a fitted effect of over 55% in size
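HEK293 cells stably expressing V1b receptor, preincubated 30 min at 37 °C with compound, then stimulated 5 min with 25 nM vasopressin. Phospho-ERK by AlphaScreen SureFire after 5 h RT; normalized to DMSO and vasopressin; AC50 by Hill fit.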
CRE-bla Fsk – CRE-bla signaling modulation under forskolin stimulation. CHO CRE-bla reporter (cAMP response element driving beta-lactamase), forskolin EC10, beta-lactamase ratio. Potency, µM (series often up to 38.2 µM), for inactives: top-dose activity change, negative = inhibition, most hits filed as activators. 71,000 tested, 2.5% active. AID 662; active = well fitted activation curve with a large enough effect in the signal ratio, with a control signal flat, not every such curve was filed as active; inconclusive = small, poorly fitted or top-dose-only effect, or effect the other way, or a change in a side signal; the % refers to the signal ratio; also: % of control where 0% means no effect
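CRE-bla CHO cells stimulated with EC10 NKH 477 (water-soluble forskolin) and compound titrations, 3 h at 37C; beta-lactamase read with CCF4 after 2 h at room temperature. Activity from 460/530 nm emission ratio, AC50 values for positive or negative modulation.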
* marks the source's active call; other numbers are inactive results; ? = inconclusive; . = no result given; [ ] = dose if it differs, or a comment. Rows were chosen to be rich in hits. Some 7.6% of all compounds tested hit in one or more screens of this group. Unless noted, calls follow the shape of the dose curve; as a rule, active = well fitted curve in the direction sought with a large enough effect; inconclusive = small, poorly fitted or top-dose-only effect, or another doubt; inactive = no such curve, though single readings can be large; an effect the other way counts as inactive or inconclusive. Potency is read from the fitted curve at half-maximal effect.

SMILES | TSHR agonist | HEK293 cAMP ctrl | Tau fil binding | ERK AVP block | CRE-bla Fsk
COc1ccc(C(c2nnnn2CC2CCCO2)N2CCN(c3cccc(C)c3C)CC2)cc1 (stereo not given) | ? | 7.9µM* | -7% | -5% | -9%
O=S(=O)(NCC1CC1)c1cccc(S(=O)(=O)N2CCCC2)c1 | 0% | 9% | 3% | 12% | 6%
O=C(CNCC1CCCO1)Nc1ccc(N2CCCCCC2)cc1 (stereo not given) | -20% | -17% | 32µM* | ? | -4%
N#Cc1c(-c2ccccc2)no[n+]1[O-] | . | -10% | -8% | 25% | ?
OB(O)c1ccc(Br)cc1 | ? | 0% | . | -11% | .
O=c1[nH]c2c(s1)C(c1ccccc1)C1C3CCC(C3)C1S2 (stereo not given) | 14% | 17% | 35% | 3% | 10µM*
Cc1cccc(CNc2ccnc(-c3ccccc3C(F)(F)F)n2)c1 | ? | ? | -7% | -27% | -13%
COc1cc(C(=O)O[C@@H]2CC(C)=CC[C@@]3(C)CC[C@](O)(C(C)C)[C@H]23)ccc1O | 9% | 23% | 40µM* | . | ?
CC(=O)OC[C@@H]1O[C@H](C/C=N\O[C@@H](C)CN2CCCCc3nc(C)c(C)cc32)C=C[C@@H]1OC(C)=O | ? | ? | . | 7%[11.5 µM] | .
COc1ccccc1CC(Cc1nc2ccccc2[nH]1)c1nc2ccccc2[nH]1 (stereo not given) | . | . | . | 32µM* | .
O=C1Nc2ccc(I)cc2/C1=C/c1cc(Br)c(O)c(Br)c1 | ? | -34% | 1µM* | ? | ?
CSc1ncnc2nc[nH]c12 | -1% | 1% | -4% | . | 13µM*
CCOC(=O)c1ccc2ncc(C(=O)OCC)c(NCCCN3CCOCC3)c2c1 | 1% | 9% | 60% | ? | ?
O=c1cnc2cnc(Nc3ccccc3)nc2n1Cc1cccs1 | ? | 13µM* | -15% | ? | ?
COc1cccc(-c2cc(C(F)(F)F)nc(NCc3ccco3)n2)c1 | ? | ? | -16% | 198% | 16%
CCNc1ncc2nc(C)c(=O)n(Cc3cccc(OC)c3)c2n1 | 3% | 25% | 0% | ? | 10µM*
COc1ccccc1C(=O)Nc1cccc(-c2cn3ccsc3n2)c1 | 14% | 7% | 17% | -21% | 3.2µM*
C#CCCCO/N=C1/C[C@@H](O)[C@@H](O)[C@@H]2[C@@H]3C(=O)N(Cc4ccc5c(c4)OCO5)C(=O)[C@H]3CC[C@@H]12 | 18%[11.4 µM] | 6%[11.4 µM] | . | 21%[11.5 µM] | .
CCOc1cccc(C(=O)c2ccc(O)c(O)c2O)c1 | . | . | . | -18% | .
COc1ccc(N2CCC(CNC(=O)Nc3ccc(OC)cc3OC)C2)cc1 (stereo not given) | -11% | -20% | 20µM* | 13% | -19%
COC(=O)NC(c1cccc(F)c1)C(C(C)=O)C(=O)OC (stereo not given) | -7%[11.4 µM] | -4%[11.4 µM] | . | 9%[11.5 µM] | .
CC(C)(C)c1cc(CN2CCCC(O)C2)c(O)c(C(C)(C)C)c1 (stereo not given) | 10%[11.4 µM] | 4%[11.4 µM] | 5µM* | ? | ?
Cc1cccc(OCC(=O)Nc2ccc(N3CCCC3)cc2)c1C | -25%[11.4 µM] | -25%[11.4 µM] | ? | -13% | ?
COc1ccc(OC)c(S(=O)(=O)NCc2ccccc2)c1 | 6% | 3% | 10% | 2% | -9%
O=C(CSc1nnc(-c2ccco2)n1Cc1ccccc1)c1ccccc1 | 3%[11.4 µM] | 19% | 8% | 19% | 6%
SMILES | TSHR agonist | HEK293 cAMP ctrl | Tau fil binding | ERK AVP block | CRE-bla Fsk
CCN(C(=O)CN1CCCc2ccccc21)c1c(N)n(Cc2ccccc2)c(=O)[nH]c1=O | 8% | 0% | 6% | -4% | -2%
CC(C)C(c1nnnn1C1CCCC1)N(C)C1CCCCC1 (stereo not given) | ? | 20µM* | 16% | -19% | 0%
c1ccc(-n2c(SCc3nc(-c4cccs4)no3)nnc2-c2ccco2)cc1 | ? | ? | 26% | -22% | 5µM*
CS(=O)(=O)N1CCC2(CCCN(c3ncccn3)C2)CC1 | 6% | 24% | 3% | -20% | -1%
Nc1nnc(CCCCc2cccs2)o1 | ? | 0.5µM* | . | . | .
CN(C)C(=O)Cn1c(SCC(=O)NC2CCCCC2)nc2ccccc21 | 0% | 20% | 6% | -20% | -2%
O=C(NCc1ccc(F)cc1)C1CCN(C(=O)NCc2ccccc2)CC1 | ? | 4µM* | 6% | 17% | -7%
COc1ccccc1N1CCN(C(c2cccs2)c2nnnn2C2CCCC2)CC1 (stereo not given) | ? | 13µM* | -7% | -16% | 1%
CCC(=O)c1c(O)cc(O)cc1O | . | . | . | -5% | .
Cc1ccccc1C(=O)OCn1nnc2ccccc2c1=O | ? | ? | -11% | . | 13µM*
CN(C)C=Nc1ncc2c([nH]c3ccccc32)c1C#N | -23% | 8% | -6% | 25µM* | 11%
Cc1nc2ccc(NC(=O)N3CCOCC3)cc2s1 | 2% | 4% | 0% | -12% | -1%
Cc1nnc(SCC2=C(C(=O)O)N3C(=O)C(NC(=O)Cn4cnnn4)[C@@H]3SC2)s1 (stereo not given in full) | . | . | . | -3% | .
COC(=O)N1CCC2(CCN(C(=O)Nc3ccc(OC)cc3)CC2)CC1 | ? | 16µM* | 9% | 8% | 5%
CCn1nc(NC(=O)c2ccncc2)c2cc3cccc(C)c3nc21 | -11% | 5% | -21% | -10% | 5µM*
COc1ccc(C(c2nnnn2C(C)(C)C)N2CCN(c3nc4ccccc4s3)CC2)cc1 (stereo not given) | 10µM* | 30% | 49% | -6% | 11%
COc1ccc(-n2c(=O)cnc3cnc(Nc4ccccc4)nc32)cc1 | -2% | 22% | -13% | -11% | -24%
Cc1ccc(-c2nc(CS(=O)(=O)CC(=O)N3CCc4ccccc4C3)c(C)o2)cc1 | ? | 1.6µM* | 59% | ? | -23%
CCOC(=O)c1cnc2c(C)cccc2c1NCc1ccco1 | ? | 25µM* | 22% | -4% | ?
